Molecules are shown by their SMILES. Where “and” joins values, the source holds several entries; their conditions need not be identical. Equal entries are not always repeated. Calls of active or inactive are those of the source.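 The calls were made as follows: active = thallium flux through the channel raised or lowered by more than 3 SD from vehicle-only wells, actives on both sides; inactive = the rest.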

One assay has as its system F380Y. Put plainly: BK channel mutant inhibitors and activators – cell-based, U2OS BacMam, thallium flux, beta subunits, selectivity assay, profiling panel (AID 1259406).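 Also: initial slope of Thallos dye fluorescence rise after thallium is added; log ratio against the mean of 0.3% DMSO vehicle wells on the same plate.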 The following applies: U2OS BacMam BK variants, at 30 µM.
Consider `OCCN1CCN(CCCN2c3ccccc3Sc3ccc(C(F)(F)F)cc32)CC1`, for which the log fold change Tl+ flux was 0.235 (active).

Take `NS(=O)(=O)c1cc2c(cc1Cl)NC=NS2(=O)=O`: the log fold change Tl+ flux was 0.0512 (inactive).

As for `O=C1C(CCS(=O)c2ccccc2)C(=O)N(c2ccccc2)N1c1ccccc1` (stereo not drawn), the log fold change Tl+ flux is -0.0134 (inactive).

Turning to `Cc1ccc(-c2cc(C(F)(F)F)nn2-c2ccc(S(N)(=O)=O)cc2)cc1`, the log fold change Tl+ flux was 0.057 (inactive).

`CN[C@H]1CC[C@@H](c2ccc(Cl)c(Cl)c2)c2ccccc21`: the log fold change Tl+ flux was 0.286 (active) and 0.195 (active).

On to `Cc1ccccc1C(OCCN(C)C)c1ccccc1` (stereo not drawn), for which the log fold change Tl+ flux was 0.0933 (inactive) and 0.0755 (inactive).

In the case of `CCc1nc(N)nc(N)c1-c1ccc(Cl)cc1`, the log fold change Tl+ flux was 0.0572 (inactive).

Take `COc1cc2nc(N(C)CCCNC(=O)C3CCCO3)nc(N)c2cc1OC` (stereo not drawn): the log fold change Tl+ flux is 0.0271 (inactive).

Take `CN(C)CCOC(c1ccc(Cl)cc1)c1ccccn1` (stereo not drawn): the log fold change Tl+ flux was 0.0898 (inactive).

On to `N[C@@H](C(=O)N[C@@H]1C(=O)N2C(C(=O)O)=C(Cl)CS[C@H]12)c1ccccc1`, for which the log fold change Tl+ flux was -0.0277 (inactive).

As to `Nc1ncn([C@@H]2O[C@H](CO)[C@@H](O)[C@H]2O)c(=O)n1`, the log fold change Tl+ flux was -0.0337 (inactive).

In the case of `NCc1ccc(S(N)(=O)=O)cc1`, the log fold change Tl+ flux is 0.0308 (inactive).

For the molecule `Cc1ncc([N+](=O)[O-])n1CC(C)O` (stereo not drawn), the log fold change Tl+ flux was -0.058 (inactive).

Regarding `Cc1ccc(C)c(OCCCC(C)(C)C(=O)O)c1`, the log fold change Tl+ flux was 0.0531 (inactive).

As to `CN1CCCC(n2nc(Cc3ccc(Cl)cc3)c3ccccc3c2=O)CC1` (stereo not drawn), the log fold change Tl+ flux is 0.248 (active).

For the molecule `NS(=O)(=O)c1cc2c(cc1C(F)(F)F)NC(Cc1ccccc1)NS2(=O)=O` (stereo not drawn), the log fold change Tl+ flux is 0.0508 (inactive).

For `COC1=CC(=O)C[C@@H](C)[C@]12Oc1c(Cl)c(OC)cc(OC)c1C2=O`, the log fold change Tl+ flux was 0.00739 (inactive).

For `Cc1cn([C@H]2C[C@H](N=[N+]=[N-])[C@@H](CO)O2)c(=O)[nH]c1=O`, the log fold change Tl+ flux was -0.00123 (inactive).

For `CN(CCOc1ccc(CC2SC(=O)NC2=O)cc1)c1ccccn1` (stereo not drawn), the log fold change Tl+ flux is -0.00159 (inactive) and 0.0548 (inactive).

As to `COc1ccc(OC)c(C(O)CNC(=O)CN)c1` (stereo not drawn), the log fold change Tl+ flux was -0.028 (inactive).

With `OC(CCN1CCCC1)(c1ccccc1)C1CCCCC1` (stereo not drawn), the log fold change Tl+ flux is 0.0696 (inactive).

`NC(=O)N1c2ccccc2CC(=O)c2ccccc21`: the log fold change Tl+ flux is -0.0346 (inactive).

Regarding `CCCNCC(O)COc1ccccc1C(=O)CCc1ccccc1` (stereo not drawn), the log fold change Tl+ flux was 0.197 (active).

Take `C/C=C/C(=O)N(CC)c1ccccc1C`: the log fold change Tl+ flux is 0.0255 (inactive).

Consider `CCCCCCNC(=O)n1cc(F)c(=O)[nH]c1=O`, for which the log fold change Tl+ flux was -0.0314 (inactive).

For `NC(=O)c1cnccn1`, the log fold change Tl+ flux is -0.0194 (inactive).

Consider `CN(C)CCc1c[nH]c2ccc(C[C@H]3COC(=O)N3)cc12`, for which the log fold change Tl+ flux is 0.0506 (inactive).

Consider `COc1ccccc1OCC(O)COC(N)=O` (stereo not drawn), for which the log fold change Tl+ flux was 0.00752 (inactive).

Take `COC(=O)Nc1nc2ccc(C(=O)c3ccccc3)cc2[nH]1`: the log fold change Tl+ flux is -0.0365 (inactive).

As to `CCn1cc(C(=O)O)c(=O)c2cc(F)c(N3CCN(C)CC3)cc21`, the log fold change Tl+ flux was -0.0273 (inactive).

In the case of `Cn1cnc([N+](=O)[O-])c1Sc1ncnc2nc[nH]c12`, the log fold change Tl+ flux is -0.0816 (inactive).

In the case of `c1ccc2[nH]c(-c3cscn3)nc2c1`, the log fold change Tl+ flux was -0.0155 (inactive).

For `Cc1onc(-c2c(Cl)cccc2Cl)c1C(=O)N[C@@H]1C(=O)N2[C@@H]1SC(C)(C)[C@@H]2C(=O)O`, the log fold change Tl+ flux is 0.01 (inactive).

As to `Clc1ccc2c(c1)C(N1CCNCC1)=Nc1ccccc1O2`, the log fold change Tl+ flux is 0.111 (active).

Consider `CO[C@@]1(NC(=O)Cc2cccs2)C(=O)N2C(C(=O)O)=C(COC(N)=O)CS[C@@H]21`, for which the log fold change Tl+ flux is 0.0585 (inactive).

Consider `CCc1cccc2c3c([nH]c12)C(CC)(CC(=O)O)OCC3` (stereo not drawn), for which the log fold change Tl+ flux was 0.0338 (inactive).

On to `CC(C)(C)NCC(O)COc1cccc2c1C[C@H](O)[C@H](O)C2` (stereo partly drawn), for which the log fold change Tl+ flux is 0.0119 (inactive).

On to `O=S(=O)(O)CCS`, for which the log fold change Tl+ flux is -0.0468 (inactive).

Turning to `O=c1[nH]cc(F)c(=O)[nH]1`, the log fold change Tl+ flux is -0.0334 (inactive).

Another assay has as its system F380Y/beta1. The description is as above. The note with it: U2OS BacMam BK variants, at 30 µM.
With `OCCN1CCN(CCCN2c3ccccc3Sc3ccc(C(F)(F)F)cc32)CC1`, the log fold change Tl+ flux was 0.117 (active).

Consider `NS(=O)(=O)c1cc2c(cc1Cl)NC=NS2(=O)=O`, for which the log fold change Tl+ flux is 0.0165 (inactive).

As for `O=C1C(CCS(=O)c2ccccc2)C(=O)N(c2ccccc2)N1c1ccccc1` (stereo not drawn), the log fold change Tl+ flux is 0.0248 (inactive).

For `Cc1ccc(-c2cc(C(F)(F)F)nn2-c2ccc(S(N)(=O)=O)cc2)cc1`, the log fold change Tl+ flux was -0.0387 (inactive).

On to `CN[C@H]1CC[C@@H](c2ccc(Cl)c(Cl)c2)c2ccccc21`, for which the log fold change Tl+ flux was 0.844 (active) and 0.685 (active).

As for `Cc1ccccc1C(OCCN(C)C)c1ccccc1` (stereo not drawn), the log fold change Tl+ flux is 0.00351 (inactive) and 0.0509 (inactive).

For the molecule `CCc1nc(N)nc(N)c1-c1ccc(Cl)cc1`, the log fold change Tl+ flux was -0.116 (inactive).

For the molecule `COc1cc2nc(N(C)CCCNC(=O)C3CCCO3)nc(N)c2cc1OC` (stereo not drawn), the log fold change Tl+ flux was -0.0154 (inactive).

With `CN(C)CCOC(c1ccc(Cl)cc1)c1ccccn1` (stereo not drawn), the log fold change Tl+ flux is 0.0451 (inactive).

Take `N[C@@H](C(=O)N[C@@H]1C(=O)N2C(C(=O)O)=C(Cl)CS[C@H]12)c1ccccc1`: the log fold change Tl+ flux is -0.0714 (inactive).

With `Nc1ncn([C@@H]2O[C@H](CO)[C@@H](O)[C@H]2O)c(=O)n1`, the log fold change Tl+ flux was -0.0139 (inactive).

With `NCc1ccc(S(N)(=O)=O)cc1`, the log fold change Tl+ flux is 0.0173 (inactive).

For the molecule `Cc1ncc([N+](=O)[O-])n1CC(C)O` (stereo not drawn), the log fold change Tl+ flux was -0.0446 (inactive).

For `Cc1ccc(C)c(OCCCC(C)(C)C(=O)O)c1`, the log fold change Tl+ flux is 0.07 (inactive).

In the case of `CN1CCCC(n2nc(Cc3ccc(Cl)cc3)c3ccccc3c2=O)CC1` (stereo not drawn), the log fold change Tl+ flux is 0.109 (active).

As for `NS(=O)(=O)c1cc2c(cc1C(F)(F)F)NC(Cc1ccccc1)NS2(=O)=O` (stereo not drawn), the log fold change Tl+ flux was -0.0798 (inactive).

As to `COC1=CC(=O)C[C@@H](C)[C@]12Oc1c(Cl)c(OC)cc(OC)c1C2=O`, the log fold change Tl+ flux was -0.046 (inactive).

For the molecule `Cc1cn([C@H]2C[C@H](N=[N+]=[N-])[C@@H](CO)O2)c(=O)[nH]c1=O`, the log fold change Tl+ flux is 0.0379 (inactive).

On to `CN(CCOc1ccc(CC2SC(=O)NC2=O)cc1)c1ccccn1` (stereo not drawn), for which the log fold change Tl+ flux is 0.17 (active) and 0.199 (active).

In the case of `COc1ccc(OC)c(C(O)CNC(=O)CN)c1` (stereo not drawn), the log fold change Tl+ flux was 0.0228 (inactive).

With `OC(CCN1CCCC1)(c1ccccc1)C1CCCCC1` (stereo not drawn), the log fold change Tl+ flux was 0.0373 (inactive).

Take `NC(=O)N1c2ccccc2CC(=O)c2ccccc21`: the log fold change Tl+ flux was -0.0277 (inactive).

Turning to `CCCNCC(O)COc1ccccc1C(=O)CCc1ccccc1` (stereo not drawn), the log fold change Tl+ flux is 0.0626 (inactive).

For the molecule `C/C=C/C(=O)N(CC)c1ccccc1C`, the log fold change Tl+ flux was -0.0381 (inactive).

With `CCCCCCNC(=O)n1cc(F)c(=O)[nH]c1=O`, the log fold change Tl+ flux was -0.0124 (inactive).

On to `NC(=O)c1cnccn1`, for which the log fold change Tl+ flux was 0.0317 (inactive).

`CN(C)CCc1c[nH]c2ccc(C[C@H]3COC(=O)N3)cc12`: the log fold change Tl+ flux is 0.00826 (inactive).

For `COc1ccccc1OCC(O)COC(N)=O` (stereo not drawn), the log fold change Tl+ flux was 0.0402 (inactive).

Regarding `COC(=O)Nc1nc2ccc(C(=O)c3ccccc3)cc2[nH]1`, the log fold change Tl+ flux was 0.0198 (inactive).

Regarding `CCn1cc(C(=O)O)c(=O)c2cc(F)c(N3CCN(C)CC3)cc21`, the log fold change Tl+ flux is -0.000461 (inactive).

`Cn1cnc([N+](=O)[O-])c1Sc1ncnc2nc[nH]c12`: the log fold change Tl+ flux is -0.0302 (inactive).

Take `c1ccc2[nH]c(-c3cscn3)nc2c1`: the log fold change Tl+ flux was -0.00469 (inactive).

In the case of `Cc1onc(-c2c(Cl)cccc2Cl)c1C(=O)N[C@@H]1C(=O)N2[C@@H]1SC(C)(C)[C@@H]2C(=O)O`, the log fold change Tl+ flux is -0.0941 (inactive).

`Clc1ccc2c(c1)C(N1CCNCC1)=Nc1ccccc1O2`: the log fold change Tl+ flux was 0.0215 (inactive).

In the case of `CO[C@@]1(NC(=O)Cc2cccs2)C(=O)N2C(C(=O)O)=C(COC(N)=O)CS[C@@H]21`, the log fold change Tl+ flux was -0.00712 (inactive).

Turning to `CCc1cccc2c3c([nH]c12)C(CC)(CC(=O)O)OCC3` (stereo not drawn), the log fold change Tl+ flux was 0.0385 (inactive).

For `CC(C)(C)NCC(O)COc1cccc2c1C[C@H](O)[C@H](O)C2` (stereo partly drawn), the log fold change Tl+ flux is 0.00674 (inactive).

Take `O=S(=O)(O)CCS`: the log fold change Tl+ flux was 0.0507 (inactive).

Consider `O=c1[nH]cc(F)c(=O)[nH]1`, for which the log fold change Tl+ flux is 0.0119 (inactive).

The values above are taken from PubChem BioAssay.
